In the supplement of paper PMC8285479 one finds normalised cell viability data, which are given here for 16 molecules.

The experiment relates to NCI-H1944. As to the kind of experiment: normalised cell viability (NPI; 0 = phenylarsine oxide control, 1 = DMSO control) (fraction of DMSO control); NCI-H1944 is a non-small cell lung cancer line; higher = more viable cells (less compound toxicity). The settings on record: 6 days.
Setting [1] is: glucocorticoid arm: hydrocortisone 2.75 uM co-treatment, compound 1 µM.
The mark [2] stands for this setting: glucocorticoid arm: hydrocortisone 2.75 uM co-treatment, compound 5 µM.
The mark [3] stands for this setting: glucocorticoid arm: hydrocortisone 2.75 uM pre-treated 2 days and continued, compound 1 µM.
Setting [4] is: glucocorticoid arm: hydrocortisone 2.75 uM pre-treated 2 days and continued, compound 5 µM.
The mark [5] stands for this setting: glucocorticoid arm: vehicle, compound 1 µM.
Setting [6] is: glucocorticoid arm: vehicle, compound 5 µM.

SMILES strings stand for the structures. Where a name gives a salt, the structure may show the parent alone. ± gives the standard deviation of the averaged measurements. In all, about 1,900 compounds were measured (“normalised cell viability (NPI; 0 = phenylarsine oxide control, 1 = DMSO control)”: median about 1, lowest 2% from about 0.039 on). This is one part of a sample in which the lowest values are shown more often than they occur.
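Note: CTB read-out in 384-well plates, triplicate wells, NPI normalised per plate against 1 µM phenylarsine oxide (0) and 0.1% DMSO (1) controls.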

With `C#C[C@]1(O)CC[C@H]2[C@@H]3CCC4=Cc5oncc5C[C@]4(C)[C@H]3CC[C@@]21C` [Danazol], the normalised cell viability was 0.998 ± 0.001 under setting [1]; 1 ± 0.021 under setting [2]; 0.991 ± 0.022 under setting [3]; 1.01 ± 0.027 under setting [4]; 1.007 ± 0.0058 under setting [5]; 1.013 ± 0.0058 under setting [6].

Consider `C[C@]12CC[C@H](O)CC1=CC[C@@H]1[C@@H]2CC[C@]2(C)C(c3cccnc3)=CC[C@@H]12` [Abiraterone], for which the normalised cell viability reads like this: under setting [1], 1.043 ± 0.0058; under setting [2], 1.18 ± 0.023; under setting [3], 1.05; under setting [4], 1.11 ± 0.025; under setting [5], 0.848 ± 0.021; under setting [6], 1.05 ± 0.011.

With `O=C(NCCCNc1nc(Nc2cccc(NC(=O)N3CCCC3)c2)ncc1I)c1cccs1`, the normalised cell viability by setting is: under setting [1], 0.9797 ± 0.0095; under setting [2], 0.993 ± 0.027; under setting [3], 0.9587 ± 0.0025; under setting [4], 1.05 ± 0.017; under setting [5], 0.71 ± 0.01; under setting [6], 0.3133 ± 0.0023.

`c1ccc2c(-c3cnn4cc(-c5ccc(N6CCNCC6)cc5)cnc34)ccnc2c1`: the normalised cell viability was 1.043 ± 0.0058 under setting [1]; 0.832 ± 0.14 under setting [2]; 1.04 ± 0.01 under setting [3]; 1.09 ± 0.021 under setting [4]; 1.01 ± 0.011 under setting [5]; 0.0214 ± 0.0048 under setting [6].

`Nc1ncnc2c1nc(Br)n2C1OC2COP(=O)(O)O[C@@H]2C1O` (stereo partly specified) [8-Bromo-cAMP sodium]: the normalised cell viability under setting [1] was determined as 0.9863 ± 0.004; the normalised cell viability under setting [2] was found to be 0.901 ± 0.017; the normalised cell viability under setting [3] is 0.983 ± 0.001; the normalised cell viability under setting [4] turned out to be 0.96 ± 0.016; the normalised cell viability under setting [5] came out at 0.9617 ± 0.0067; the normalised cell viability under setting [6] amounted to 0.9647 ± 0.0093.

Regarding `Cc1nn(-c2ccccc2)c(C)c1C=NN1CCN(Cc2ccccc2)CC1`, the normalised cell viability by setting is: under setting [1], 1.01 ± 0.01; under setting [2], 0.991 ± 0.05; under setting [3], 1.02 ± 0.011; under setting [4], 0.9927 ± 0.0078; under setting [5], 0.9987 ± 0.0023; under setting [6], 0.996 ± 0.013.

With `CNC(CC(=O)O)C(=O)O` [NMDA (N-Methyl-D-aspartic acid)], the normalised cell viability runs as follows: under setting [1], 1.006 ± 0.0069; under setting [2], 1.03 ± 0.037; under setting [3], 1.01 ± 0.032; under setting [4], 1.01 ± 0.013; under setting [5], 1.003 ± 0.0058; under setting [6], 0.9973 ± 0.0025.

`FC(F)(F)c1cc(COC2CCCNC2c2ccccc2)cc(C(F)(F)F)c1` [L-733,060 hydrochloride]: the normalised cell viability reads like this: under setting [1], 0.9863 ± 0.0067; under setting [2], 0.843 ± 0.034; under setting [3], 1 ± 0.014; under setting [4], 0.993 ± 0.076; under setting [5], 0.9957 ± 0.0067; under setting [6], 0.928 ± 0.076.

`N/C(=N\C(=O)c1nc(Cl)c(N)nc1N)NCc1ccccc1` [Benzamil hydrochloride]: the normalised cell viability reads like this: under setting [1], 1.023 ± 0.0058; under setting [2], 1.04 ± 0.01; under setting [3], 1.03 ± 0.011; under setting [4], 1.05 ± 0.028; under setting [5], 0.9897 ± 0.0045; under setting [6], 1.02 ± 0.016.

Turning to `N/C(=N\C(=O)c1nc(Cl)c(N)nc1N)NCc1ccc(Cl)c(Cl)c1` [3',4'-Dichlorobenzamil hydrochloride], the normalised cell viability is 0.99 ± 0.0089 under setting [1]; 0.0646 ± 0.03 under setting [2]; 0.998 ± 0.013 under setting [3]; 0.862 ± 0.014 under setting [4]; 0.98667 ± 0.00058 under setting [5]; 0.0118 ± 0.0064 under setting [6].

As for `N=C(N)NC(=O)c1nc(Cl)c(N)nc1N` [Amiloride hydrochloride], the normalised cell viability under setting [1] worked out at 0.9737 ± 0.006; the normalised cell viability under setting [2] worked out at 0.966 ± 0.023; the normalised cell viability under setting [3] was 0.991 ± 0.0052; the normalised cell viability under setting [4] was determined as 0.992 ± 0.025; the normalised cell viability under setting [5] was determined as 0.9947 ± 0.0084; the normalised cell viability under setting [6] was found to be 1.003 ± 0.0064.

Consider `CCCCCCCCCCCCCCCCCC(=O)NCC(COP(=O)([O-])OCC[N+](C)(C)C)OCC` (racemic) [rac-2-Ethoxy-3-octadecanamido-1-propylphosphocholine], for which the normalised cell viability stood at 1.017 ± 0.0058 under setting [1]; 1.04 ± 0.011 under setting [2]; 1.01 ± 0.011 under setting [3]; 1.04 ± 0.021 under setting [4]; 0.9997 ± 0.0091 under setting [5]; 1.002 ± 0.0067 under setting [6].

Turning to `CCCCOc1cc(CC2CNC(=O)N2)ccc1OC` (stereo unspecified), the normalised cell viability under setting [1] is 1.01 ± 0.01; the normalised cell viability under setting [2] stood at 1.01 ± 0.021; the normalised cell viability under setting [3] was determined as 1.01 ± 0.011; the normalised cell viability under setting [4] came to 1.01 ± 0.021; the normalised cell viability under setting [5] came out at 1.013 ± 0.0058; the normalised cell viability under setting [6] turned out to be 1.013 ± 0.0058.

On to `COC(=O)C[C@](O)(CCCC(C)(C)O)C(=O)O[C@@H]1C(OC)=C[C@]23CCCN2CCc2cc4c(cc2[C@H]13)OCO4` [Omacetaxine mepesuccinate], for which the normalised cell viability reads like this: under setting [1], 0.00277 ± 0.001; under setting [2], 1.08 ± 0.026; under setting [3], 0.0391 ± 0.002; under setting [4], 1.03 ± 0.021; under setting [5], 0.00151 ± 0.00092; under setting [6], 1.017 ± 0.0058.

As for `O=c1[nH]c2cc(Cl)c(Cl)cc2[nH]c1=O` [6,7-Dichloroquinoxaline-2,3-dione], the normalised cell viability by setting is: under setting [1], 1.01 ± 0.011; under setting [2], 1.04 ± 0.011; under setting [3], 1.003 ± 0.0061; under setting [4], 1.04 ± 0.021; under setting [5], 0.989 ± 0.007; under setting [6], 1.002 ± 0.0068.

As to `NC(=O)c1cc[n+](CC2=C(C(=O)O)N3C(=O)[C@@H](NC(=O)C(c4ccccc4)S(=O)(=O)[O-])[C@H]3SC2)cc1` (stereo partly specified) [Cefsulodin sodium salt hydrate], the normalised cell viability reads like this: under setting [1], 1.01; under setting [2], 1.013 ± 0.0058; under setting [3], 1.02; under setting [4], 1.01 ± 0.014; under setting [5], 0.997 ± 0.013; under setting [6], 0.9997 ± 0.0096.
